Source: PubChem BioAssay (several laboratories)
Most compounds without a hit are left out; they make up all but 3.5% or so of the library.
Mtb UGM inh – blocks M. tuberculosis UGM enzyme; purified UGM, fluorescence polarization probe displacement; inhibition, % at 10 µM; P9WIQ1; 0.06% of 320,000 active; in the data active means inhibition above about 10%, passing the limit was not always enough
Rv3671c inh – inhibits the M. tuberculosis serine protease Rv3671c; P9WHR9; inhibition, % at 5.96 µM; 0.048% of 320,000 active; in the data active means inhibition above about 38%;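 further: extracellular domain of Rv3671c used as enzyme; 0% = enzyme with DMSO and 100% = no enzyme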
FBA Mtb inh – inhibits M. tuberculosis FBA enzyme; P9WQA3; purified M. tuberculosis FBA, fluorescence read-out; inhibition, % at 1 µM; 2.3% of 360,000 active; AID 588726; in the data active means inhibition above about 27%;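 further: 0% = vehicle and 100% = reference inhibitor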
Target sequence (P9WQA3 whole entry, looked up): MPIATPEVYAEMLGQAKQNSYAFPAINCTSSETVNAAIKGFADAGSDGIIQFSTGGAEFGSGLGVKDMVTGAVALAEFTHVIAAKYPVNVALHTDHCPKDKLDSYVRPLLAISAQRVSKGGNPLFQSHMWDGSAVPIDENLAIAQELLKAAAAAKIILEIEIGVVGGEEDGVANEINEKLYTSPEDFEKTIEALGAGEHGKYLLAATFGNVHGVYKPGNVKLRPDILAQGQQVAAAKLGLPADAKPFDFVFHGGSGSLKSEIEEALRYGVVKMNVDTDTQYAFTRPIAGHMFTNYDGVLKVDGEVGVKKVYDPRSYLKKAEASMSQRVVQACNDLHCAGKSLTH
GDH-TPI counter – inhibits GDH-TPI coupling enzymes, artifact for Mtb FBA screen; GDH-TPI coupled enzyme counterscreen, NADH absorbance; inhibition, % at 4.8 µM; 1.2% of 360,000 active; AID 588335; in the data active means inhibition above about 30%;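 further: 0% = DMSO wells and 100% = wells lacking the enzyme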
Numbers without * were called inactive; · = no result shown; + = active, no number.

SMILES	Mtb UGM inh	Rv3671c inh	FBA Mtb inh	GDH-TPI counter
Cc1ccccc1C(=O)NNS(=O)(=O)c1cccc([N+](=O)[O-])c1	1.1	-0.5	0.2	3.4
CC(C)(C)c1ccc(OCC(O)CN2CCOCC2)cc1 (stereo unspecified)	4.1	6.7	-2.1	3.4
CCCOC1CCCN(C(=O)CCc2nnc(-c3ccc4c(c3)OCO4)o2)C1 (stereo unspecified)	-1.1	10.9	7.8	5.8
Cc1ccc(-n2c(N)c(C(=O)Nc3ccccc3F)sc2=S)cc1C	0.1	2.2	-0.2	32.9*
CN1/C(=C\C=N\NC(=O)c2cccnc2)C(C)(C)c2ccccc21	-2.8	-3.1	0.0	3.8
Cc1nc2c(S(=O)(=O)c3ccccc3)cnn2c(C)c1C	·	5.8	43.6*	0.0
Nc1c(C(=O)NCCN2CCOCC2)c2nc3ccccc3nc2n1-c1ccc2c(c1)OCO2	1.3	2.6	3.8	21.7
N#C/C(=C\c1ccc(O)c([N+](=O)[O-])c1)C(=O)NCc1ccccc1	1.4	1.9	-11.6	44.2*
COCCNC(=O)c1c(N)n(-c2cccc(C)c2)c2nc3ccccc3nc12	-1.7	-5.8	182.6*	-0.9
COc1ccc(-c2cc(-c3ccccc3)nc3ncnn23)cc1	-0.4	3.6	+	25.4
CCC1(c2ccc(F)cc2)NC(=O)N(CC(=O)N2c3ccccc3CC2C)C1=O (stereo unspecified)	1.7	-1.9	2.8	-3.2
CC(C)c1cc(NCC2CCCO2)n2c(nc3ccccc32)c1C#N (stereo unspecified)	0.3	-2.5	+	8.0
COC(=O)C1CN(S(=O)(=O)c2cc(OC)ccc2OC)CCS1 (stereo unspecified)	-3.0	3.6	2.7	-7.4
Cc1nn2c(c1-c1ccccc1)NC1=C(C(=O)CCC1)C2c1ccccc1 (stereo unspecified)	-0.4	-4.8	115.4*	32.6*
Cc1cccc(Nc2nc(NCCCN3CCOCC3)nc(N)c2[N+](=O)[O-])c1	-1.9	3.0	-4.8	64.2*
O=C(N/N=C/c1ccc([N+](=O)[O-])cc1)c1[nH]ncc1Br	-3.1	-11.3	+	19.6
COc1ccc(OC)c(-c2nnc3n2N=C(c2ccc(OC)c(OC)c2)CS3)c1	4.9	12.5	2.4	34.5*
O=[N+]([O-])c1ccc(Nc2nc(N/N=C\c3ccc4c(c3)OCO4)nc(N3CCCCC3)n2)cc1	1.2	-22.2	-1.2	34.7*
Cc1ccc(/C=N/Nc2nncc(-c3ccccc3)n2)o1	4.1	4.6	-3.1	44.2*
CCOc1cc(CNc2cccc3[nH]c(C)nc23)ccc1OC	0.3	3.3	0.8	0.0
COc1ccc2nc(NC(=O)c3ccc(NS(=O)(=O)c4cccs4)cc3)sc2c1	0.7	-94.5	21.2	39.5*
COc1cc(/C=C/C(=O)OCC(=O)Nc2ccc3[nH]c(=O)[nH]c3c2)ccc1OC(F)F	·	·	-0.4	8.2
Cc1ccc2c(C)c3ccc4ccccc4c3c[n+]2c1	·	·	+	11.5
Cc1ccc(C(=O)N/N=C/c2ccoc2)cc1C	1.0	-6.0	4.1	1.7
O=C(N/C(=C/c1ccc(Cl)cc1)c1nc2ccccc2[nH]1)c1ccco1	-0.5	1.4	3.9	42.2*
SMILES	Mtb UGM inh	Rv3671c inh	FBA Mtb inh	GDH-TPI counter
COc1ccc(C(=O)NCCN2C(=O)S/C(=C\c3cccnc3)C2=O)c(OC)c1OC	-3.1	-2.0	-0.8	32.6*
CCn1c(-c2ccc[nH]c2=O)nc2ccccc21	-0.5	1.6	134.1*	4.4
CC(=O)Oc1ccc(C(=O)Nc2ccccc2NC(=O)c2ccc(OC(C)=O)cc2)cc1	-1.0	-6.2	1.6	-4.3
CC(C)c1ccc(C(=O)N2CCCCC2c2cc(C(=O)NCc3cccnc3)no2)cc1 (stereo unspecified)	·	·	-0.9	1.8
Cc1c(NC(=O)OCCNC(=O)COc2c(Cl)cccc2Cl)sc(=S)n1C	1.1	-0.2	-2.2	2.6
Cc1c(OCc2nn[nH]n2)ccc2c(-c3ccccc3)cc(=O)oc12	1.6	-3.8	2.1	19.3
CN1/C(=C\C=C\C2=[N+](C)c3ccc4ccccc4c3C2(C)C)C(C)(C)c2ccccc21	1.2	186.6*	·	·
CC(C)(C)NC(=O)CN(C(=O)CCC(=O)Nc1nccs1)c1cccc(C(F)(F)F)c1	-0.8	1.3	5.8	2.4
CC(=O)Nc1cccc(-c2cc(C)c3cc4c(cc3n2)OCO4)c1	·	·	13.6	32.0*
CCN1C(=O)C(F)(CC)C(=O)c2ccccc21 (stereo unspecified)	2.1	11.3	0.5	1.5
CCn1c(NCCO)nc2c(c1=O)C(C)(CC)Cc1ccccc1-2 (stereo unspecified)	0.3	4.7	158.9*	19.0
OC(c1ccc(Cl)c(Cl)c1)c1ncc(-c2ccccc2F)[nH]1 (stereo unspecified)	·	·	1.0	5.3
O=C(N/N=C/c1cccc([N+](=O)[O-])c1)c1cnccn1	0.2	-14.8	0.9	15.5
CC(=O)N1CCN(c2ccc(N=Cc3c(O)n(Cc4ccccc4)c(=O)[nH]c3=O)cc2)CC1	·	·	-3.7	32.7*
Cc1ccc2nc(-c3ccccn3)[nH]c2c1	0.9	10.1	5.1	9.6
COc1ccc(CCn2c(=N)c(C(=O)NC3CCCCC3)cc3c(=O)n4ccccc4nc32)cc1	-1.0	-4.6	3.3	7.8
CCOC(=O)c1cc2c(=O)n3ccccc3nc2n(CC(C)C)c1=NC(=O)c1ccco1	3.2	-2.8	135.0*	8.8
O=C(O)c1ccc(N/N=C/c2ccc(-c3ccccc3)cc2)cc1	·	·	6.7	26.2
COC(=O)N/N=C/c1ccc(-c2cc(Cl)cc(Cl)c2)o1	1.3	-3.3	-5.0	45.8*
COC(=O)c1cc(Br)ccc1-c1ccc(/C=N/n2nnnc2N)o1	-1.0	-3.6	2.7	43.5*
CC1(c2cccc(Br)c2)NC(=O)N(CC(=O)c2ccc3c(c2)OCO3)C1=O (stereo unspecified)	·	·	-0.2	-1.3
O=C(CN1CCOCC1)N/N=C/c1ccc(-c2ccc(C(=O)O)cc2)o1	-0.4	1.8	6.3	35.4*
COCCNC(=O)/C(C#N)=C/c1ccc(OCc2ccccc2)cc1	-0.1	0.3	-0.9	16.8
CC(C)(C)OC(=O)N1CCN(C(=O)c2[nH]cnc2C(=O)Nc2ccc(Cl)cc2)CC1	0.4	-0.5	-1.9	0.0
O=c1[nH]cccc1-c1nc2ccccc2n1Cc1ccccc1F	-1.3	7.3	121.8*	5.2
SMILES	Mtb UGM inh	Rv3671c inh	FBA Mtb inh	GDH-TPI counter
Cc1cccc(-n2c(O)c(C=Nc3ccccc3O)c3ccccc3c2=O)n1	3.8	1.8	-15.1	9.5
COC(=O)/C(=C\c1c[nH]c2ccccc12)NC(C)=O	-2.7	7.2	0.9	39.2*
COc1ccc(/C=C2/CCC(CN3CCOCC3)C2=O)cc1 (stereo unspecified)	·	·	0.6	29.3
Nc1nc(NCCCN2CCOCC2)nc(Nc2ccc(F)cc2)c1[N+](=O)[O-]	-0.5	-5.5	-3.0	19.4
O=C(Nc1ccc(-c2nc3cccnc3s2)cc1)C1CCCO1 (stereo unspecified)	3.5	-7.4	+	33.2*
CC(C)[C@H](NC(=O)c1ccc(Cl)cc1Cl)C(=O)NNC(=O)c1ccco1	-1.3	6.4	3.9	15.9
COc1ccc2nc(SCC(=O)N(C)CC(=O)Nc3ccc(F)cc3)[nH]c2c1	-0.2	-2.8	-1.1	3.5
CN1CCN(C(=O)CNC(=O)C23CC4CC(CC(C4)C2)C3)CC1	0.0	-11.2	-2.4	3.0
